This assay concerns the target human CYP2E1, CYP2E1 (gene 1571) (UniProt P05181). Nature of the assay: NVS_ADME_hCYP2E1: NovaScreen (NVS) CYP450-related Enzyme Activity (ADME) Assay for human CYP2E1. As for the experimental part: NVS_ADME_hCYP2E1 is a biochemical, single-readout assay that uses extracted gene-proteins in a cell-free assay. Measurements were taken 0.5 hour after chemical dosing in a 96-well plate.NVS_ADME_hCYP2E1 is one of one assay component(s) measured or calculated from the NVS_ADME_hCYP2E1 assay. It is designed to make measurements of enzyme activity, a form of enzyme reporter, as detected with fluorescence intensity signals by Fluorescence technology.Data from the assay component NVS_ADME_hCYP2E1 was analyzed into 1 assay endpoint. This assay endpoint, NVS_ADME_hCYP2E1, was analyzed in the positive analysis fitting direction relative to Acetonitrile as the negative control and baseline of activity. Using a type of enzyme reporter, loss-of-signal activity can be used to understand changes in the enzymatic activity as they relate to the gene CYP2E1. Furthermore, this assay endpoint can be referred to as a primary readout, because this assay has produced multiple assay endpoints where this one serves a enzymatic activity function. To generalize the intended target to other relatable targets, this assay endpoint is annotated to the cyp intended target family, where the subfamily is xenobiotic metabolism. […]

As a reminder, the AC50 is the concentration at which the activity in the assay is half-maximal.

Activity calls are given as the source filed them. Rule for the calls: active = hit-call score of the fitted dose curve at least 0.9, where 1 is the maximum; inactive = score below 0.9.

Sequence of human CYP2E1, CYP2E1 (gene 1571) (P05181 whole entry, looked up): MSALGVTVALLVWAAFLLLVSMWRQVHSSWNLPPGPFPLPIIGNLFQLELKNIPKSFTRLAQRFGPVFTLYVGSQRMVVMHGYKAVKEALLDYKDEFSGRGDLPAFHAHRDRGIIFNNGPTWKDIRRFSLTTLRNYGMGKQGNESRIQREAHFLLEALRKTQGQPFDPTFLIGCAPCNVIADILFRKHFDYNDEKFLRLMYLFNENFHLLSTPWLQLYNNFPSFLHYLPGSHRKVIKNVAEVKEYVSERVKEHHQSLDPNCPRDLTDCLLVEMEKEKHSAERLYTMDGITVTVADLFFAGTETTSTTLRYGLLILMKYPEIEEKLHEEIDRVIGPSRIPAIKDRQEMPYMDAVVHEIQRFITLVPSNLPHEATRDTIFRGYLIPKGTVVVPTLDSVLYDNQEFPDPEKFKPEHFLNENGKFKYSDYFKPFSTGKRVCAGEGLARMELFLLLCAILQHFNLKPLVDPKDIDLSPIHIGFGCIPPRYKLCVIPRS

Regarding `N#CSCSc1nc2ccccc2s1`, the AC50 was 5.32 µM (active).

These data come from PubChem BioAssay AID2283105 (EPA ToxCast).
